Among the test systems are MAPKAPK5; MARK1; MARK2; MARK3; MARK4; MAST1; MELK; MERTK; MET; MKK7; MKNK1; MKNK2.
Holding throughout (details): concentration: 1 μM,replicates: in singlicate; n = 1
The subject of a further assay is T1, MEK1.
T1 construct: gene MAP2K1

The next assay has as its system T2, MEK2.
T2 construct: gene MAP2K2

The next assay concerns T3, MEK3.
T3 construct: gene MAP2K3

The next assay has as its system T4, MEK4.
T4 construct: gene MAP2K4

Another assay relates to T5, MEK5.
T5 construct: gene MAP2K5

For the next assay, the system named is T6, MEK6.
T6 construct: gene MAP2K6

Another assay concerns T7, MINK.
T7 construct: gene MINK1

Another assay relates to T8, MLCK.
T8 construct: gene MYLK3

The text below walks through data of article PMC5540273 (PLoS ONE, 2017).
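Further: KINOMEscan kinase panel screen.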

For `Cn1ccc2ncnc(Oc3ccc(NC(=O)Nc4cccc(C(F)(F)F)c4)c(Cl)c3)c21`, the “%Inh” value with MAPKAPK5 is listed as 0%; with MARK1 it was 0%; with MARK2 it was 6%; in the assay on MARK3 it was 0%; in the assay on MARK4, 0%; with MAST1, 0%. Besides, the “%Inh” value was found to be 0% in the assay with MEK1; 25% in the assay with MEK2; 0% in the assay on MEK3; 6% in the assay with MEK4; 30% in the assay with MEK5; 30% in the assay with MEK6. For the same compound, the “%Inh” value was determined as 0% in the assay with MELK; 85% in the assay on MERTK; 17% in the assay on MET; 4% in the assay on MINK; 32% in the assay with MKK7; 16% with MKNK1. The “%Inh” value is on record as 19% in the assay on MKNK2 and 12% with MLCK.
With `CS(=O)c1ccc(-c2coc3ccc(-c4n[nH]c(=O)o4)cc23)cc1` (centres unmarked), the “%Inh” value amounted to 11% with MAPKAPK5; 15% in the assay on MARK1; 23% in the assay with MARK2; 0% in the assay on MARK3; 22% with MARK4; 6% in the assay with MAST1. Moreover, the “%Inh” value with MEK1 is 17%; with MEK2, 18%; in the assay with MEK3, 25%; with MEK4, 43%; in the assay on MEK5, 17%; in the assay on MEK6, 0%. In addition, the “%Inh” value with MELK is given as 0%; with MERTK, 0%; with MET it was 22%; with MINK, 7%; with MKK7, 1%; in the assay on MKNK1, 9%. The “%Inh” value with MKNK2 was 11%; in the assay on MLCK it was 32%.
For the compound `C[C@@H](Oc1cc(-n2cnc3ccc(-c4ccncc4)cc32)sc1C(N)=O)c1ccccc1Cl` [GSK483724], the “%Inh” value with MAPKAPK5 is 0%; with MARK1, 8%; in the assay on MARK2, 0%; in the assay with MARK3, 0%; with MARK4 it was 20%; in the assay on MAST1, 0%. For the same compound, the “%Inh” value with MEK1 is recorded as 49%; with MEK2, 0%; with MEK3 it was 34%; in the assay on MEK4 it was 37%; in the assay on MEK5, 78%; in the assay with MEK6, 0%. Further, the “%Inh” value in the assay on MELK is 0%; with MERTK it was 35%; in the assay on MET, 9%; with MINK it was 23%; in the assay on MKK7, 56%; with MKNK1, 0%. Also, the “%Inh” value was 7% in the assay on MKNK2 and 32% with MLCK.
For the compound `COC(=O)c1cccc(NC(=O)NC2CCN(c3ccnc(Nc4cc(OC)c(OC)c(OC)c4)n3)C2)c1` (centres unmarked) [GSK1379767], the “%Inh” value was determined as 0% in the assay on MAPKAPK5; 0% with MARK1; 0% in the assay with MARK2; 0% with MARK3; 7% with MARK4; 15% with MAST1. The “%Inh” value with MEK1 was 0%; in the assay on MEK2 it was 17%; with MEK3 it was 0%; in the assay with MEK4, 26%; in the assay with MEK5, 98.8%; in the assay on MEK6 it was 4%. Further, the “%Inh” value in the assay on MELK is on record as 0%; in the assay with MERTK, 40%; with MET, 19%; in the assay with MINK, 3%; in the assay on MKK7, 21%; in the assay on MKNK1 it was 12%. In addition, the “%Inh” value came to 32% with MKNK2 and 12% in the assay on MLCK.
On to `CCOC(=O)N1CCC(n2cnc(-c3ccc(F)cc3)c2-c2ccnc(N)n2)CC1` [SB-219952], for which the “%Inh” value was determined as 13% with MAPKAPK5; 15% with MARK1; 17% in the assay with MARK2; 0% in the assay on MARK3; 28% in the assay on MARK4; 2% in the assay on MAST1. In addition, the “%Inh” value with MEK1 was 3%; in the assay on MEK2, 27%; in the assay on MEK3 it was 45%; in the assay on MEK4, 18%; in the assay with MEK5 it was 29%; in the assay with MEK6 it was 1%. Also, the “%Inh” value in the assay on MELK is 0%; with MERTK, 21%; with MET, 16%; with MINK, 54%; with MKK7 it was 11%; in the assay with MKNK1, 19%. Moreover, the “%Inh” value with MKNK2 came out at 49%; in the assay with MLCK, 0%.
As for `C[C@@H](Oc1cc(-n2cnc3cc(-c4cnn(C)c4)ccc32)sc1C(N)=O)c1ccccc1Cl` [GSK580432], the “%Inh” value in the assay on MAPKAPK5 turned out to be 0%; in the assay on MARK1, 63%; with MARK2 it was 61%; in the assay with MARK3, 82%; in the assay with MARK4, 59%; in the assay with MAST1, 0%. Besides, the “%Inh” value with MEK1 is 0%; in the assay with MEK2 it was 0%; in the assay on MEK3, 0%; in the assay with MEK4, 18%; in the assay with MEK5, 42%; in the assay on MEK6 it was 15%. The “%Inh” value came to 15% in the assay on MELK; 100% in the assay on MERTK; 69% in the assay on MET; 40% in the assay on MINK; 0% in the assay with MKK7; 2% in the assay with MKNK1. Also, the “%Inh” value with MKNK2 was determined as 20%; in the assay on MLCK, 10%.
Take `COC(=O)c1cccc(NC(=O)NC2CCN(c3ccnc(NCc4ccc(F)cc4)n3)CC2)c1` [GSK1379860]: the “%Inh” value in the assay with MAPKAPK5, in the assay with MARK1, in the assay with MARK2, in the assay with MARK3, with MARK4 and in the assay on MAST1 was 0% each time. In addition, the “%Inh” value with MEK1 is recorded as 0%; in the assay with MEK2 it was 0%; in the assay on MEK3, 0%; in the assay on MEK4, 0%; in the assay with MEK5 it was 8%; in the assay with MEK6 it was 0%. In addition, the “%Inh” value in the assay with MELK was 0%; with MERTK it was 0%; in the assay with MET, 0%; with MINK, 0%; in the assay with MKK7, 45%; in the assay on MKNK1 it was 0%. Moreover, the entries for the “%Inh” value in the assay with MKNK2 and in the assay with MLCK were 9% and 0%, respectively.
In the case of `Nc1nccc(-c2ccc3c(N)n[nH]c3c2)n1` [GSK1034945], the “%Inh” value in the assay with MAPKAPK5 is 0%; in the assay with MARK1 it was 0%; in the assay with MARK2 it was 0%; in the assay with MARK3, 0%; with MARK4, 7%; in the assay on MAST1, 0%. The “%Inh” value in the assay on MEK1 is recorded as 0%; in the assay with MEK2, 0%; with MEK3, 0%; with MEK4 it was 8%; with MEK5, 38%; with MEK6, 0%. The “%Inh” value in the assay with MELK is 24%; in the assay on MERTK, 16%; in the assay on MET, 0%; in the assay on MINK, 47%; in the assay on MKK7 it was 0%; with MKNK1 it was 11%. For the same compound, the entries for the “%Inh” value in the assay with MKNK2 and in the assay on MLCK were 86% and 96.1%, respectively.
`CS(=O)(=O)c1cccc(CNc2nc(Nc3ccc4c(c3)[C@@H]3C[C@@H]4CNC3=O)ncc2C(F)(F)F)c1`: the “%Inh” value in the assay on MAPKAPK5 was 0%; in the assay with MARK1, 8%; in the assay on MARK2, 24%; in the assay with MARK3, 67%; in the assay with MARK4, 44%; in the assay on MAST1 it was 0%. Also, the “%Inh” value in the assay on MEK1 came to 39%; with MEK2, 80%; in the assay on MEK3, 75%; in the assay on MEK4, 89%; in the assay on MEK5, 94.5%; in the assay with MEK6, 5%. Moreover, the “%Inh” value in the assay with MELK was 5%; in the assay with MERTK, 98.6%; in the assay with MET, 93.8%; in the assay with MINK, 90.3%; in the assay with MKK7, 9%; with MKNK1, 0%. In addition, the “%Inh” value in the assay with MKNK2 was 97.6%; in the assay on MLCK, 15%.
Regarding `CC(C)c1nc(-c2cccc(NS(=O)(=O)c3ccccc3)c2)c(-c2ccnc(Nc3ccc4c(c3)CN(C)CC4)n2)s1` [GSK1649598], the “%Inh” value is recorded as 0% with MAPKAPK5; 31% with MARK1; 0% in the assay with MARK2; 14% in the assay on MARK3; 3% in the assay on MARK4; 0% in the assay on MAST1. Besides, the “%Inh” value in the assay with MEK1 was 52%; with MEK2, 77%; in the assay with MEK3, 17%; in the assay on MEK4, 99.5%; with MEK5, 99.1%; in the assay on MEK6 it was 26%. For the same compound, the “%Inh” value in the assay with MELK is 65%; in the assay on MERTK, 42%; in the assay with MET, 23%; in the assay with MINK, 95.1%; in the assay with MKK7, 1%; with MKNK1, 0%. The “%Inh” value in the assay on MKNK2 was 81%; in the assay on MLCK, 0%.
